# Reference: PubChem BioAssay
# Calls of active or inactive are those of the source.
# Experiments:
# [1] = target: Albumin (Bos taurus) (UniProt P02769); experiment: compounds binding labelled BSA control protein – biochemical, small-molecule microarray, Alexa647 label, 635/667 nm fluorescence, artefact control for SMM control protein annotation, profiling panel (AID 1118); conditions: BSA-A647 binding, fluorescence 635 nm, higher = more signal;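 note: score merges 667 nm emission intensity and signal-to-noise per printed compound spot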
# [2] = probe aXIP binding to arrayed compounds – biochemical, NeuroSMM set, 635/667 nm fluorescence, primary screen (AID 1119); conditions: small-molecule microarray, higher = more signal, called active from +8 up or from −8 down;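 note: probe is the protein aXip251-270 applied at 1 µg/mL to compound-printed slides; binding of probe to printed compounds measured as 667 nm fluorescence plus signal to noise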
# [3] = probe aNOTCH3 binding on compound microarray – biochemical, small-molecule microarray, 635/667 nm fluorescence, primary screen (AID 1120); conditions: higher = more signal;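 note: probe is a biotin-tagged antibody raised against NOTCH3 rather than NOTCH3 protein; score merges spot fluorescence near 667 nm with spot signal to noise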
# [4] = probe aNOTCH2 binding on compound microarray – biochemical, small-molecule microarray, 635/667 nm fluorescence, primary screen (AID 1121); conditions: higher = more signal;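 note: score merges feature fluorescence read at 667 nm with its signal to noise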
# [5] = target: Carbonic anhydrase 2 (Homo sapiens) (UniProt P00918); experiment: compounds binding carbonic anhydrase 2 – biochemical, small-molecule microarray, Alexa647-labelled CAII, profiling panel (AID 1122); conditions: CAII-A647 binding fluorescence, higher = more signal
# [6] = COS7 lysate on small-molecule microarray, probe aHis, 635 nm (AID 1123); conditions: COS7 cell lysate, fluorescence, higher = more signal;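 note: z-score combines 667nm fluorescence intensity with signal-to-noise per printed compound spot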
# [7] = probe aLAP1 signal on lysate-treated microarray – cell lysate, small-molecule microarray, COS7 lysate, primary screen (AID 1124); conditions: probe aLAP1, fluorescence, higher = more signal;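 note: lysate comes from COS7 cells expressing LAP1 and is applied at 0.3 µg/mL; score merges spot fluorescence near 667 nm with signal-to-noise over triplicate slides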
# [8] = test system: Sam68 (KHDRBS1); experiment: compounds binding KHDRBS1 protein – biochemical, small-molecule microarray, 635 nm fluorescence, primary screen (AID 1125); conditions: higher = more signal;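 note: score merges 667 nm channel intensity with signal to noise over triplicate slides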
# [9] = test system: Chordin-like protein 2 (CHRDL2); experiment: compounds binding chordin-like 2 – biochemical, small-molecule microarray, 635 nm fluorescence, primary screen (AID 1126); conditions: fluorescence 635 nm, higher = more signal;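 note: printed compound slides probed with Chrdl2 protein at 4 µg/mL for 1 h at 4 C; score merges 667 nm emission intensity with signal to noise over three replicate slides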
# [10] = target: Concanavalin-A (Canavalia ensiformis) (UniProt P02866); experiment: compounds binding concanavalin A lectin – biochemical, small-molecule microarray, Alexa647 label, 635 nm, artefact control for SMM control protein annotation, primary screen (AID 1127); conditions: ConA-A647 binding fluorescence, higher = more signal;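 note: z combines 667 nm emission intensity with signal-to-noise across three replicate slides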
# [11] = compounds binding Alexa647 anti-His antibody – biochemical, small-molecule microarray, 635 nm fluorescence, artefact control for SMM control protein annotation, primary screen (AID 1128); conditions: higher = more signal;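 note: score merges feature fluorescence with signal-to-noise for each printed compound spot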
# [12] = test system: Human papillomavirus type 1a E7 protein (residues 1-88); experiment: HPV1a E7 small-molecule binders, primary screen, biochemical, small-molecule microarray, residues 1-88, 635 nm (AID 1129); conditions: small-molecule microarray binding, fluorescence 635 nm; higher = more signal
# [13] = target: Focal adhesion kinase 1 (Homo sapiens) (UniProt Q05397); experiment: PTK2 protein binding on printed compound slides – biochemical, small-molecule microarray, 635/667 nm fluorescence, BSA, DTT, primary screen (AID 1130); conditions: 635 nm fluorescence, higher = more signal;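 note: composite of spot emission at 667 nm and signal to noise over triplicate slides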
# [14] = test system: Fibrinogen (Alexa647-labelled); experiment: Alexa647-fibrinogen binding to printed small molecules – biochemical, small-molecule microarray, 635/667 nm fluorescence, artefact control for SMM control-protein annotation, profiling panel (AID 1131); conditions: fibrinogen-A647 binding fluorescence, higher = more signal;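 note: z-score merges 667 nm fluorescence with per-spot signal-to-noise over triplicate slides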
# [15] = target: Follistatin (Homo sapiens) (UniProt P19883); experiment: FST protein binding to printed compounds – biochemical, small-molecule microarray, 635/667 nm fluorescence, primary screen (AID 1132); conditions: 635 nm fluorescence, higher = more signal
# [16] = target: Fibroblast growth factor 2 (Homo sapiens) (UniProt P09038); experiment: basic fibroblast growth factor binding to printed compounds – biochemical, small-molecule microarray, 635/667 nm fluorescence, primary screen (AID 1133); conditions: FGF2, fluorescence 635/667, higher = more signal
# [17] = JC-1 mitochondrial potential readout, lung cancer cells – cell-based, A549, JC-1 fluorescence, basal, 24 h, 100 nL, profiling panel (AID 1138); conditions: higher = more signal;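 note: A549 lung adenocarcinoma cells under basal conditions with no added stimulus; test concentration not given here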
# [18] = test system: Lefty1; experiment: Lefty1 protein binding to printed compounds – biochemical, small-molecule microarray, 635/667 nm fluorescence, primary screen (AID 1139); conditions: fluorescence 635/667, higher = more signal
# [19] = test system: wheat germ agglutinin (Triticum aestivum), Alexa647-labelled; experiment: Alexa647-WGA lectin binding to printed small molecules – biochemical, small-molecule microarray, 635/667 nm fluorescence, artefact control for SMM control-protein annotation, profiling panel (AID 1140); conditions: WGA-A647 binding, 635 nm fluorescence, higher = more signal;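 note: score merges 667 nm feature emission with signal to noise over triplicate slides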
# [20] = target: Luciferin 4-monooxygenase (Photinus pyralis) (UniProt P08659); experiment: inhibition of purified Photinus pyralis luciferase – biochemical, luminescence, purified enzyme, 2006 set, primary screen (AID 1141); conditions: purified firefly luciferase, SteadyGlo luminescence, 30 min; higher = more signal, called active from +8 up or from −8 down;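 note: cell-free assay with purified firefly luciferase at 100 ng per well in PBS; test concentration not given here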
# Luciferin 4-monooxygenase (Photinus pyralis), sequence (P08659 whole entry, looked up): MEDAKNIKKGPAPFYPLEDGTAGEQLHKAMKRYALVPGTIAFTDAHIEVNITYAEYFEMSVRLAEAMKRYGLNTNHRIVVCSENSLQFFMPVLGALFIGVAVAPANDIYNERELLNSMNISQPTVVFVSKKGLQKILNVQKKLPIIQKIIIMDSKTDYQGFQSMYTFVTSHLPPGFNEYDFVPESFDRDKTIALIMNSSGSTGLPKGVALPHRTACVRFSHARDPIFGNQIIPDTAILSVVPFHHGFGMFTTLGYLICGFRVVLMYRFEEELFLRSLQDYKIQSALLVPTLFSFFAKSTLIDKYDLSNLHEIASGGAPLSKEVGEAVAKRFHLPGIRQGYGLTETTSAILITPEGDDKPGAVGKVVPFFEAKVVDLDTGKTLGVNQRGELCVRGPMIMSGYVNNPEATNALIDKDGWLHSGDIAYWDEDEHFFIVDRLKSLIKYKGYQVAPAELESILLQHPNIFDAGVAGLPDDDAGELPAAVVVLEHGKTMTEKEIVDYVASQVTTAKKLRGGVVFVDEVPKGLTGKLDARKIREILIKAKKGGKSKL
# Concanavalin-A (Canavalia ensiformis), sequence (P02866 whole entry, looked up): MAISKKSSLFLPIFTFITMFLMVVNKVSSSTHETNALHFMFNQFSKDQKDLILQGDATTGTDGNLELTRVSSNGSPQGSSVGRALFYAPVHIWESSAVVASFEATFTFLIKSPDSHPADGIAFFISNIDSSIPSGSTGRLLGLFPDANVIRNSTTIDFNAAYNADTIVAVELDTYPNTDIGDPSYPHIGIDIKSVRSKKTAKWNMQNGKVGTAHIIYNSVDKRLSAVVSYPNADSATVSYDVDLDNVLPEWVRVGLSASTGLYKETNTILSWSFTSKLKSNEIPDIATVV
# Albumin (Bos taurus), sequence (P02769 whole entry, looked up): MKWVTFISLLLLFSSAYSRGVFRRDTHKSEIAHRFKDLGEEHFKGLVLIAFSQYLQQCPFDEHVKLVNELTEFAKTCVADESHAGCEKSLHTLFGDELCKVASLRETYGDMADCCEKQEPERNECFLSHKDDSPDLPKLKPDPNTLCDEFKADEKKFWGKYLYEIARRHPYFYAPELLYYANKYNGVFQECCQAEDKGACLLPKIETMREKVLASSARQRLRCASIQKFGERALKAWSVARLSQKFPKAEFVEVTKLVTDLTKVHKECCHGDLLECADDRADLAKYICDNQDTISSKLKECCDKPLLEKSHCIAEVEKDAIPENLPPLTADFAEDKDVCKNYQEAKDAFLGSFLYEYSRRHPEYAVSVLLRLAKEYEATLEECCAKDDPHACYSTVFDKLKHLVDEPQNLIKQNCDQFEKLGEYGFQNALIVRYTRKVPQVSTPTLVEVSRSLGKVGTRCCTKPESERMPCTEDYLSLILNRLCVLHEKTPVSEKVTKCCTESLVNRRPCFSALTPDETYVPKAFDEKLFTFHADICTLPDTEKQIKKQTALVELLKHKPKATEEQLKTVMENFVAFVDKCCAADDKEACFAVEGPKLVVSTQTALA
# Fibroblast growth factor 2 (Homo sapiens), sequence (P09038 whole entry, looked up): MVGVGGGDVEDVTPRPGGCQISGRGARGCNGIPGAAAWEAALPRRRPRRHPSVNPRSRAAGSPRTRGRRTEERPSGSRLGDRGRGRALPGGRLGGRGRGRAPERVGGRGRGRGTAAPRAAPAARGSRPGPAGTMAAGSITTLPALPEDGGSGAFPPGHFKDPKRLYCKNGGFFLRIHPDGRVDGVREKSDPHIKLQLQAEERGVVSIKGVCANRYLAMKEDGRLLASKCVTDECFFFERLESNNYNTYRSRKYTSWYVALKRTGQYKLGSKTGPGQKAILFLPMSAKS
# Follistatin (Homo sapiens), sequence (P19883 whole entry, looked up): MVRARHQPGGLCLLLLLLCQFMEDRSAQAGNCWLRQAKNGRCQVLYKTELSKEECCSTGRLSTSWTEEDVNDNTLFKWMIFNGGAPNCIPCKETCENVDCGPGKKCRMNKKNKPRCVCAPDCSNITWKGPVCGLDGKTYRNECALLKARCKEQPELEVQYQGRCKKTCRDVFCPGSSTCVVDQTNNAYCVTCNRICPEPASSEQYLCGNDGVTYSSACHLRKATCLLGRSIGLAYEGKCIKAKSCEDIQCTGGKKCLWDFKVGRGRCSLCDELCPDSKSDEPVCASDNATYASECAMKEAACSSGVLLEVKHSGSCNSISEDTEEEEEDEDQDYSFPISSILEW
# Focal adhesion kinase 1 (Homo sapiens), sequence (Q05397 whole entry, looked up): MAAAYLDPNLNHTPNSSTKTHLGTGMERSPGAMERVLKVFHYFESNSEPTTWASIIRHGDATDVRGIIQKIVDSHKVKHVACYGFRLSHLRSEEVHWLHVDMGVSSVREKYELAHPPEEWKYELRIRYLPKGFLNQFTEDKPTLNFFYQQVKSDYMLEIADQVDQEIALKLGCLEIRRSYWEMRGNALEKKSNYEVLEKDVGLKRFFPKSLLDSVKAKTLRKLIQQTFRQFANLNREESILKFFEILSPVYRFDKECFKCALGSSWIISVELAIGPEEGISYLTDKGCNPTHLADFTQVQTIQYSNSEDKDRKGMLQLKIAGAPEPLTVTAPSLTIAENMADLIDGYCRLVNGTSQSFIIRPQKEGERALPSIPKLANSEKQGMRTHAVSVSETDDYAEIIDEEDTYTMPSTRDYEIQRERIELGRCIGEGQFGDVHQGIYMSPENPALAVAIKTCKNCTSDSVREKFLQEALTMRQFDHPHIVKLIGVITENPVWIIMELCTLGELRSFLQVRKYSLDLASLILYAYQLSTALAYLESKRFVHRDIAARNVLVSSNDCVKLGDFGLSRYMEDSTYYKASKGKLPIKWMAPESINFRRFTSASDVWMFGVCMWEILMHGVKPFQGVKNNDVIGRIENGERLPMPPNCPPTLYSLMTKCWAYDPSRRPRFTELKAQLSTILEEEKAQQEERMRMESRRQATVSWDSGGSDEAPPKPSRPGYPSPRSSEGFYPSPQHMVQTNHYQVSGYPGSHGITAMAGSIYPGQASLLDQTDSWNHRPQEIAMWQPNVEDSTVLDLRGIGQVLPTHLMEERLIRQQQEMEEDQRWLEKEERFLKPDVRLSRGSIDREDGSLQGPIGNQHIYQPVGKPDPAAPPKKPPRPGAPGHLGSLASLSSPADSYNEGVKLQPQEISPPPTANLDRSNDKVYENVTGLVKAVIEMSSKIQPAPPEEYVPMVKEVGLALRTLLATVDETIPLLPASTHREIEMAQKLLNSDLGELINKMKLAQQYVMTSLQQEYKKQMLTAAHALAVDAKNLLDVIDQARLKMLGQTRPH
Structure (SMILES),composite z-score [1],composite Z-score [2],composite z-score [3],composite z-score [4],composite z-score [5],composite z-score [6],composite z-score [7],composite z-score [8],composite z-score [9],composite z-score [10],composite z-score [11],composite z-score [12],composite z-score [13],composite z-score [14],composite z-score [15],composite z-score [16],z-score [17],composite z-score [18],composite z-score [19],z-score [20]
CCCCC(=C=CC[C@@H](O)c1ccc(OCCO)cc1)C[C@@H](O)c1cc(Cl)cc(Cl)c1O,0.645,0.0371 (inactive),0.151,-0.048,0.674,0.886,0.673,0.661,-0.101,0.486,0.155,0.597,0.507,0.556,0.63,0.594,1.28,0.255,1.21,-3.02 (inactive)
CCCNC(=O)[C@@H]1c2ccccc2C(=O)N(Cc2cc(C(F)(F)F)cc(C(F)(F)F)c2)[C@H]1c1ccc(CO)cc1,-0.419,-0.251 (inactive),-0.0343,-0.194,0.422,0.64,0.227,0.679,-0.608,0.234,0.14,0.541,0.452,0.0967,0.652,0.213,0.904,0.0044,0.14,-0.831 (inactive)
CC(C)(C)OC(=O)CC[C@]1(C(=O)NCc2ccccc2)COC(c2ccc(OCCCO)cc2)=N1,0.875,0.603 (inactive),0.0128,0.0377,0.673,2.41,1.49,1.25,-1.45,0.255,-0.518,1.25,0.444,0.694,-0.0444,-1.04,0.695,-0.986,1.33,-0.714 (inactive)
CC(C)CNC(=O)[C@@H]1c2ccccc2C(=O)N(Cc2ccc(OC(F)(F)F)cc2)[C@H]1c1ccc(CO)cc1,0.0335,0.465 (inactive),0.0813,0.0081,0.572,2.36,0.0712,1.3,-0.0181,1.07,1.31,1.19,1.04,0.647,1.34,1.09,0.71,1.52,0.75,-1.25 (inactive)
C=CCNC(=O)[C@H]1[C@@H]2C(=O)O[C@@H](c3ccccc3)[C@@H](c3ccccc3)N2[C@@H](c2ccc(OCCO)cc2)[C@]12C(=O)Nc1ccc(C#CCCO)cc12,0.321,0.512 (inactive),0.116,-0.13,0.394,1.86,0.725,1.14,0.089,0.783,-0.0886,1.11,0.418,0.61,1.3,0.327,0.187,0.909,1.06,-0.969 (inactive)
